Source: PubChem
Most compounds without a hit are left out; they make up all but 4.1% or so of the library.
EBV LMP1 NFkB = EBV LMP1-driven NF-kappaB luciferase reporter inhibitors, primary screen, cell-based, luminescence, single point. LMP1-induced NF-kappaB luciferase reporter cells. inhibition, % at 12.5 µM. 350,000 tested, 0.69% active. AID 504558, 2011; in the data active = inhibition above about 41%; inconclusive = no clear call, values can overlap the other calls;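 note: 0% = neutral control wells and 100% = reference inhibitor control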
Shn3 inh set2 = reduction of Shn3 3'UTR firefly luciferase signal, primary screen, Schnurri-3 inhibitor project, cell-based, Clone20 osteoblasts, set 2; Clone20 osteoblast Shn3 3'UTR firefly luciferase, 24 h; inhibition, % at 12.5 µM; 360,000 tested, 0.52% active; AID 588674, 2011;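 active = mean inhibition of at least 75% with every replicate also reaching 75%; inconclusive = mean inhibition at least 75% but some replicate below; inactive = mean inhibition below 75%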;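 note: 0% = median of neutral control wells and 100% = pilot-screen positive control compound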
TWEAK-Fn14 inh = inhibitors of TWEAK-Fn14 signaling, primary screen, luciferase reporter cells, uHTS | inhibition, % at 10 µM | TWEAK-stimulated Fn14 reporter cells, luciferase luminescence, 8 h | 360,000 tested, 2% active; in the data active = inhibition above about 50%
TRPM1 prom inh = inhibitors of MITF-dependent TRPM1 promoter reporter, primary screen, cell-based, SK-MEL-5, single point, luciferase. SK-MEL-5 TRPM1 promoter luciferase, 24 h. inhibition, % at 12.5 µM. 330,000 tested, 0.83% active. AID 488899, 2010;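 active = mean inhibition across replicates of 60% or more, whatever share of single replicates reaches that level; inconclusive = some that reach 60%, reason not given; inactive = mean inhibition across replicates below 60%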
Peg3 prom inh = Peg3 promoter-driven luciferase inhibitors, primary screen, cell-based, HeLa, luciferase luminescence; HeLa PEG-Prom luciferase reporter, overnight; inhibition, % at 20 µM; 360,000 tested, 1.7% active; AID 588405, 2011;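 active = inhibition of at least 50% at 20 µM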
TROY signal inh = inhibitors of TROY-driven NF-kB signaling, primary screen, Q293 LMP1-TROYcd cells, NF-kB luciferase, uHTS; Q293 LMP1-TROYcd NF-kB luciferase reporter, 4 h; inhibition, % at 10 µM; 360,000 tested, 0.98% active;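 active = compounds whose plate-normalised and pattern-corrected inhibition of the luciferase reporter signal at the single screening dose is 50% or more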
Numbers without * were called inactive; ? = inconclusive; nt = no result shown.

SMILES | EBV LMP1 NFkB | Shn3 inh set2 | TWEAK-Fn14 inh | TRPM1 prom inh | Peg3 prom inh | TROY signal inh
COc1ccccc1CNC(=O)Nc1nc(C(N)Cc2ccc(Cl)cc2)cs1 (stereo unspecified) | nt | -2 | 18 | nt | 94* | 6
CC(Sc1nnc(CN2CCCC2)n1Cc1ccccc1)C(=O)Nc1ccccc1 (stereo unspecified) | -9 | -9 | 4 | 19 | 11 | 66*
COc1ccc(/C=C/C(=O)c2ccccc2)cc1COc1ccc(F)cc1 | -37 | 9 | 8 | -16 | 41 | -39
COCCNC(=O)c1onc(CSc2ccccc2)c1C(=O)NCCOC | 0 | -10 | 11 | nt | -15 | -8
NC(Cc1ccc(F)cc1)c1csc(Nc2ccc(C(F)(F)F)cn2)n1 (stereo unspecified) | nt | 19 | -9 | nt | 95* | 3
COc1ccc(C)cc1N(CC(=O)NC1CCCC1)C(=O)CCC(=O)Nc1nc(C)cs1 | 4 | -11 | 17 | 13 | 6 | -11
CCN(CC)c1ccc(N=C2C=CC(=O)C=C2NC(C)=O)cc1 | nt | -46 | -8 | nt | -121 | -3
O=C(CN1CCN(C(=O)C2CCCO2)CC1)Nc1ccc(F)cc1 (stereo unspecified) | 9 | 3 | 8 | 3 | 11 | -10
COc1ccc(CCC(=O)NNC(=O)c2ccc(F)cc2)cc1 | -1 | -4 | 53* | 4 | 16 | -1
CCOC(=O)C1(CCOc2ccccc2)CCN(Cc2cccc(OCCO)c2)CC1 | -1 | 36 | -1 | 17 | 7 | 51*
O=c1c2[nH]c3ccccc3c2ncn1CCC1=CCCCC1 | -16 | -43 | -33 | -41 | -79 | -73
COc1ccc(CCN2CC(C(=O)Nc3cc(S(C)(=O)=O)ccc3Cl)CC2=O)cc1OC (stereo unspecified) | 6 | -16 | -4 | 3 | 13 | -8
COc1ccccc1CCC(=O)Nc1nc2ccccc2[nH]1 | 20 | -84 | 50* | -76 | -152 | -49
Cc1ccc(NC(=O)c2ccc(Nc3c([N+](=O)[O-])cc([N+](=O)[O-])cc3[N+](=O)[O-])cc2)cc1 | -3 | 70 | 94* | 9 | 32 | 66*
Cc1ccc(-n2c(-c3ccc(Br)cc3)c[n+]3c2CCc2ccc4cccnc4c2-3)cc1 | 36 | 91* | -59 | 98* | 64* | 44
COc1ccccc1NS(=O)(=O)c1cccc(NC(=O)c2ccc3ccccc3n2)c1 | 2 | 62 | 69* | 14 | 4 | 33
O=C(Nc1ccc(Br)cc1)C1CCN(C(=O)c2ccco2)CC1 | 0 | -17 | 55* | -4 | 1 | -14
CCOc1ccccc1NC(=S)N1CCCc2ccccc21 | 3 | -3 | 53* | 3 | -32 | 54*
CCCCOC(=O)/C=C/c1ccc(OC(=O)OC)c(OC(=O)OC)c1 | -15 | 96* | 21 | -19 | -152 | 0
Fc1cc(F)c(F)c(SCCc2ccncc2)c1F | 1 | 87* | 19 | 15 | 9 | -9
COc1ccc(C2c3ccc(O)cc3Oc3ncn4nc(-c5ccco5)nc4c32)cc1OC (stereo unspecified) | 1 | nt | 0 | 17 | 19 | 15
CCN(CC(=O)NCc1ccc(Cl)cc1)C(=O)CN1C(=O)NC(CC)(c2ccccc2)C1=O (stereo unspecified) | -1 | 1 | 91* | 14 | 8 | -10
Cc1csc(CNc2ncnc3ccc(-c4cccnc4)cc23)c1 | -5 | 32 | 21 | 2 | 19 | 29
CC(=O)N(c1ccccc1C)C1CCCC1 | -2 | -26 | 10 | -13 | 19 | 9
Cc1cccnc1C(c1ccc(F)cc1)N(C)C(=O)C1CCN(CCOc2ccc(Cl)cc2Cl)CC1 (stereo unspecified) | nt | 3 | -15 | nt | 98* | -2
SMILES | EBV LMP1 NFkB | Shn3 inh set2 | TWEAK-Fn14 inh | TRPM1 prom inh | Peg3 prom inh | TROY signal inh
CC1CCC(NC(=O)CCC(=O)N2CC(C)Oc3ccccc32)CC1 (stereo unspecified) | -23 | -87 | -22 | -66 | -210 | -22
CCc1nc2c(cnn2-c2ccc(F)cc2)c(=O)n1-c1ccc(N2CCC(C)CC2)cc1 | 11 | 75 | 65* | 21 | 24 | -1
COc1ccccc1NC(=O)CSCc1nc2ccccc2[nH]1 | 6 | -11 | 6 | 12 | 21 | -4
CC1CC(C)(C)CC2(C1)NC(=O)N(CC(=O)Nc1cc(C(F)(F)F)ccc1N1CCCCC1)C2=O (stereo unspecified) | 11 | -15 | 11 | 13 | 20 | -18
COCCCn1c(C(=O)Nc2ccc3c(c2)OCO3)cc2c(=O)n3cccc(C)c3nc21 | 27 | -12 | -64 | nt | 60* | -14
CC1CCCC(C)N1C(=O)CN1C(=O)c2ccccc2S1(=O)=O (stereo unspecified) | 3 | -3 | 6 | nt | -30 | -8
CCOC(=O)c1c[nH]c2nc(C)ccc2c1=O | -1 | -8 | 16 | 2 | -30 | -16
COc1cc(C(=O)NCc2ccc(S(N)(=O)=O)cc2)ccc1OCC(=O)N1CCOCC1 | 2 | -9 | 3 | -2 | 2 | -7
CCCN(C)C1CN(Cc2cn(CCCC(=O)OC)nn2)S(=O)(=O)C1 (stereo unspecified) | nt | nt | -7 | nt | nt | 2
CN1CCN(CC(=O)Nc2nc(-c3ccccc3)cs2)CC1 | 4 | 0 | -1 | -2 | -18 | -8
CC(NC(=O)COC(=O)c1ccccc1O)C1CC2CCC1C2 (stereo unspecified) | 13 | 10 | 8 | nt | -8 | -16
CCCCc1ccc(NC(=O)N2CCN(c3cc(C)nc4ccccc34)CC2)c(C)c1 | 4 | 40 | 10 | 18 | 60* | 19
NC(=O)c1sc2nccc(Nc3ccccc3)c2c1N | 65* | -8 | 5 | -19 | -41 | -6
C=CCc1c(OC(C)=O)c2ccccc2n(C)c1=O | -10 | 7 | 55* | 13 | 13 | 14
Nc1ccccc1Nc1cccc(C(F)(F)F)c1 | 2 | -7 | 50* | -15 | 21 | 19
CCN(CC)C(=O)Cn1cc(C(=O)C(=O)N2CC=C(c3ccccc3)CC2)c2ccccc21 | 3 | -8 | 18 | 7 | 8 | 4
Cc1cccc(Cc2cnc(N3C(=N)SC(c4ccccc4)C3=O)s2)c1 (stereo unspecified) | 2 | 6 | -2 | 3 | 16 | 11
